Source: PubChem BioAssay (NCI)
About 83,000 compounds went through this panel and 20% of them were active in at least one assay; those are over-represented in the sample as a whole.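 A percent growth of 40 corresponds to 60% growth inhibition; 0 means no net growth; -100 means all cells died. Active threshold: below 10.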 Active and inactive are the calls of the source.

Tests used:
Experiment in all cases: NCI-60 one-dose screen, 48 h (100 = growth as untreated, 0 = no growth, -100 = all killed)
Conditions in all cases: 10 µM unless noted
DU-145 prostate = tested on: DU-145 prostate
K-562 leukemia = tested on: K-562 leukemia
MALME-3M melanoma = tested on: MALME-3M melanoma
MDA-MB-231 breast = tested on: MDA-MB-231 breast
RXF 393 renal = tested on: RXF 393 renal
SF-268 CNS = tested on: SF-268 CNS
SF-295 CNS = tested on: SF-295 CNS
SF-539 CNS = tested on: SF-539 CNS
UACC-257 melanoma = tested on: UACC-257 melanoma
M14 melanoma = tested on: M14 melanoma
HCT-15 colon = tested on: HCT-15 colon
HT29 colon = tested on: HT29 colon
SNB-75 CNS = tested on: SNB-75 CNS
SNB-19 CNS = tested on: SNB-19 CNS
U251 CNS = tested on: U251 CNS
PC-3 prostate = tested on: PC-3 prostate
SK-MEL-5 melanoma = tested on: SK-MEL-5 melanoma
UACC-62 melanoma = tested on: UACC-62 melanoma
LOX IMVI melanoma = tested on: LOX IMVI melanoma
SK-MEL-28 melanoma = tested on: SK-MEL-28 melanoma

Measured: growth

O=C1NC(=O)c2c1c1c3ccccc3[nH]c1c1oc3ccc(F)cc3c21
inactive: DU-145 prostate 77.4% | K-562 leukemia 78.4% | MALME-3M melanoma 48.6% | MDA-MB-231 breast 77.9% | RXF 393 renal 69.1% | SF-268 CNS 79.5% | SF-295 CNS 71% | SF-539 CNS 64.3% | UACC-257 melanoma 95.1% | M14 melanoma 45.1% | HCT-15 colon 55.1% | HT29 colon 81.9% | SNB-75 CNS 41.3% | SNB-19 CNS 89.4% | U251 CNS 83.4% | PC-3 prostate 45% | SK-MEL-5 melanoma 53% | UACC-62 melanoma 46.1% | LOX IMVI melanoma 66% | SK-MEL-28 melanoma 90.6%

COc1ccc2c(c1)c(-c1nonc1-c1c[nH]c3ccc(Br)cc13)cn2C
inactive: DU-145 prostate 61.2% | K-562 leukemia 11.5% | MALME-3M melanoma 46.3% | MDA-MB-231 breast 43.4% | RXF 393 renal 67% | SF-268 CNS 48.3% | SF-295 CNS 40.2% | SF-539 CNS 56.6% | UACC-257 melanoma 64.7% | M14 melanoma 20.8% | HCT-15 colon 22.2% | HT29 colon 11.9% | SNB-75 CNS 63.3% | SNB-19 CNS 52.2% | U251 CNS 34.9% | PC-3 prostate 43.8% | SK-MEL-5 melanoma 57.1% | UACC-62 melanoma 38.2% | LOX IMVI melanoma 22.4% | SK-MEL-28 melanoma 61%

COc1ccc2c(c1)c(-c1nc(-c3cn(C)c4ncccc34)cs1)cn2CCO
inactive: DU-145 prostate 90.9% | K-562 leukemia 25.2% | MALME-3M melanoma 110% | MDA-MB-231 breast 57% | RXF 393 renal 84.6% | SF-268 CNS 91.1% | SF-295 CNS 74.1% | SF-539 CNS 75% | UACC-257 melanoma 92.4% | M14 melanoma 75.1% | HCT-15 colon 61.1% | HT29 colon 75.3% | SNB-75 CNS 91.3% | SNB-19 CNS 90.2% | U251 CNS 78.5% | PC-3 prostate 69.1% | SK-MEL-5 melanoma 74.2% | UACC-62 melanoma 80.4% | LOX IMVI melanoma 59.3% | SK-MEL-28 melanoma 86%

C#CC#CC#CC#CC#CC#CC#CC#CC[C@H]1OC[C@H](COC(=O)O[C@@H](C(=O)O[C@H]2C[C@@]3(O)[C@@H](OC(=O)c4ccccc4)[C@@H]4[C@]5(OC(C)=O)CO[C@@H]5C[C@H](O)[C@@]4(C)C(=O)[C@H](OC(C)=O)C(=C2C)C3(C)C)[C@@H](NC(=O)c2ccccc2)c2ccccc2)O1
inactive: DU-145 prostate 45.3% | K-562 leukemia 22.2% | MALME-3M melanoma 56.7% | MDA-MB-231 breast 62.5% | RXF 393 renal 43% | SF-268 CNS 61.7% | SF-295 CNS 44.6% | SF-539 CNS 39.8% | UACC-257 melanoma 70.9% | M14 melanoma 27.5% | HCT-15 colon 99.5% | SNB-75 CNS 37.6% | SNB-19 CNS 50.3% | U251 CNS 37.8% | PC-3 prostate 32.7% | SK-MEL-5 melanoma 60.5% | UACC-62 melanoma 46.2% | LOX IMVI melanoma 39.7% | SK-MEL-28 melanoma 52.1%
active: HT29 colon 8.74%

COc1ccc2cc(-c3ccc(-c4ccc(C(=N)N)s4)s3)ccc2c1
active: DU-145 prostate -67.2% | K-562 leukemia -42.8% | MDA-MB-231 breast -15.2% | RXF 393 renal -25.9% | SF-268 CNS -33.9% | HCT-15 colon -81.6% | HT29 colon -70.8% | SNB-19 CNS -26.8% | U251 CNS -85.9% | UACC-62 melanoma -16.3% | LOX IMVI melanoma -58.2%
inactive: MALME-3M melanoma 101% | SF-295 CNS 86% | SF-539 CNS 89.5% | UACC-257 melanoma 62.8% | M14 melanoma 36.2% | SNB-75 CNS 21% | PC-3 prostate 23.1% | SK-MEL-5 melanoma 95.1% | SK-MEL-28 melanoma 109%

COc1ccc(Cc2cnc(NC(=O)c3sc4ccccc4c3Cl)s2)cc1
active: K-562 leukemia 7% | RXF 393 renal 1.01% | SF-539 CNS -19.4% | HT29 colon 8.15% | SNB-75 CNS 9.6%
inactive: DU-145 prostate 25% | MALME-3M melanoma 56.6% | MDA-MB-231 breast 41.9% | SF-268 CNS 52.9% | SF-295 CNS 14.9% | UACC-257 melanoma 49.8% | M14 melanoma 10.2% | HCT-15 colon 15.9% | SNB-19 CNS 50.7% | U251 CNS 20.8% | PC-3 prostate 31.5% | SK-MEL-5 melanoma 27.8% | UACC-62 melanoma 35.7% | LOX IMVI melanoma 45.9% | SK-MEL-28 melanoma 62.1%

CCOC(=O)c1c(C)nn(CC(O)c2ccccc2)c1NC(=O)Nc1cccc(F)c1 (stereo not given)
inactive: DU-145 prostate 94.3% | K-562 leukemia 88.5% | MALME-3M melanoma 101% | MDA-MB-231 breast 93% | RXF 393 renal 85.2% | SF-268 CNS 83.7% | SF-295 CNS 78.9% | SF-539 CNS 98.8% | UACC-257 melanoma 91% | M14 melanoma 96.2% | HCT-15 colon 85.2% | HT29 colon 96% | SNB-75 CNS 77.3% | SNB-19 CNS 94.8% | U251 CNS 93.4% | PC-3 prostate 76.8% | SK-MEL-5 melanoma 94.7% | UACC-62 melanoma 77.2% | LOX IMVI melanoma 95% | SK-MEL-28 melanoma 104%

CC1CN=C(c2cccc(-c3ccc(-c4ccccc4)o3)c2)N1 (stereo not given)
inactive: DU-145 prostate 37.4% | SNB-75 CNS 58.7% | SNB-19 CNS 25.8% | PC-3 prostate 11.2%
active: K-562 leukemia -38.2% | MALME-3M melanoma -85.2% | MDA-MB-231 breast -51.5% | RXF 393 renal -67.8% | SF-268 CNS 3.07% | SF-295 CNS -49.1% | SF-539 CNS -72.2% | UACC-257 melanoma -58.5% | M14 melanoma -67.2% | HCT-15 colon -57.5% | HT29 colon -43.6% | U251 CNS -24.3% | SK-MEL-5 melanoma -93.3% | UACC-62 melanoma -62.2% | LOX IMVI melanoma -85.7% | SK-MEL-28 melanoma -76.3%
